± gives the standard deviation of the averaged measurements.
Experiments:
Experiment in all cases: cell viability (% of vehicle); higher = less cytotoxic
HCI01 [1] = cells of a triple-negative basal-like breast cancer xenograft; settings: 1 µM; 72 h
UCD52 [2] = cells of a triple-negative basal-like breast cancer xenograft; settings: 1 µM; 72 h
WHIM2 [3] = cells of a triple-negative basal-like breast cancer xenograft; settings: 1 µM; 72 h
WHIM30 [4] = cells of a triple-negative basal-like breast cancer xenograft; settings: 1 µM; 72 h
HCI01 [5] = settings: 10 µM; 72 h
HCI03 = cells of an ER-positive luminal breast cancer xenograft; settings: 10 µM; 72 h
HCI09 = cells of a triple-negative luminal androgen receptor type breast cancer xenograft; settings: 10 µM; 72 h
HCI11 = cells of an ER-positive luminal breast cancer xenograft; settings: 10 µM; 72 h
HCI16 = cells of a triple-negative basal-like breast cancer xenograft; settings: 10 µM; 72 h
UCD52 [6] = settings: 10 µM; 72 h
WHIM2 [7] = settings: 10 µM; 72 h
WHIM30 [8] = settings: 10 µM; 72 h
HCI13 = cells of an ER-positive luminal breast cancer xenograft; settings: 10 µM; 72 h

CCN(CC)CCNC(=O)c1c(C)[nH]c(C=C2C(=O)Nc3ccc(F)cc32)c1C [Sunitinib] showed a cell viability (HCI01 [1]) of 81.1, a cell viability (UCD52 [2]) of 73 and a cell viability (WHIM2 [3]) of 66. For the same compound, the cell viability (WHIM30 [4]) was 86.7, the cell viability (HCI01 [5]) was 106 ± 39 and the cell viability (HCI03) was 134. For the same compound, the cell viability (HCI09) was 71.8 ± 35, the cell viability (HCI11) was 134 and the cell viability (HCI16) was 125. It also gave a cell viability (UCD52 [6]) of 61.8 ± 3.4, a cell viability (WHIM2 [7]) of 104 ± 68 and a cell viability (WHIM30 [8]) of 37.9 ± 7.1.

CO[C@H]1C[C@@H]2CC[C@@H](C)[C@@](O)(O2)C(=O)C(=O)N2CCCC[C@H]2C(=O)O[C@H]([C@H](C)C[C@@H]2CC[C@@H](OC(=O)C(C)(CO)CO)[C@H](OC)C2)CC(=O)[C@H](C)/C=C(\C)[C@@H](O)[C@@H](OC)C(=O)[C@H](C)C[C@H](C)/C=C/C=C/C=C/1C [Temsirolimus] showed a cell viability (HCI01 [1]) of 76.2, a cell viability (UCD52 [2]) of 55.1 and a cell viability (WHIM2 [3]) of 80. For the same compound, the cell viability (WHIM30 [4]) was 74.2, the cell viability (HCI01 [5]) was 31.8 ± 1.4 and the cell viability (HCI03) was 57.5. The cell viability (HCI09) was 26.7 ± 8.6, the cell viability (HCI11) was 54.3 and the cell viability (HCI13) was 24.6 ± 11. For the same compound, the cell viability (HCI16) was 45.2, the cell viability (UCD52 [6]) was 23.1 ± 2.3 and the cell viability (WHIM2 [7]) was 42.4 ± 15. For the same compound, the cell viability (WHIM30 [8]) was 30.5 ± 1.6.

COC(=O)NC(C(=O)NC(Cc1ccccc1)C(O)CN(Cc1ccc(-c2ccccn2)cc1)NC(=O)C(NC(=O)OC)C(C)(C)C)C(C)(C)C (configuration not stated) [Atazanavir] showed a cell viability (HCI01 [1]) of 92.8, a cell viability (UCD52 [2]) of 80.2 and a cell viability (WHIM2 [3]) of 91.7. The cell viability (WHIM30 [4]) was 84.6, the cell viability (HCI01 [5]) was 88.35 ± 0.71 and the cell viability (HCI03) was 80. It also gave a cell viability (HCI09) of 57.5 ± 2, a cell viability (HCI11) of 74.5 and a cell viability (HCI13) of 81.7 ± 5.1. It also gave a cell viability (HCI16) of 151, a cell viability (UCD52 [6]) of 51.6 ± 3.1 and a cell viability (WHIM2 [7]) of 73.7 ± 1.3. It also gave a cell viability (WHIM30 [8]) of 82.1 ± 5.5.

In the case of Clc1ccc(COC(Cn2ccnc2)c2ccc(Cl)cc2Cl)cc1.O=[N+]([O-])O (configuration not stated) [Econazole nitrate], the cell viability (HCI01 [1]) is reported as 101, the cell viability (UCD52 [2]) is reported as 92 and the cell viability (WHIM2 [3]) is reported as 115. The cell viability (WHIM30 [4]) was 92.7, the cell viability (HCI01 [5]) was 33.7 ± 2 and the cell viability (HCI03) was 88.1. For the same compound, the cell viability (HCI09) was 27.3 ± 11, the cell viability (HCI11) was 116 and the cell viability (HCI13) was 36.3 ± 1.7. It also gave a cell viability (HCI16) of 105, a cell viability (UCD52 [6]) of 54 ± 2.1 and a cell viability (WHIM2 [7]) of 45.3 ± 14. It also gave a cell viability (WHIM30 [8]) of 90.6 ± 24.

Compound CCN(CC)CCCC(C)Nc1ccnc2cc(Cl)ccc12.O=P(O)(O)O.O=P(O)(O)O (configuration not stated) [Chloroquine diphosphate] has a cell viability (HCI01 [1]) of 88.7, a cell viability (UCD52 [2]) of 68.5 and a cell viability (WHIM2 [3]) of 77.4. The cell viability (WHIM30 [4]) was 81.2, the cell viability (HCI01 [5]) was 75.4 ± 4.4 and the cell viability (HCI03) was 93.1. The cell viability (HCI09) was 95.5 ± 18, the cell viability (HCI11) was 88.4 and the cell viability (HCI13) was 142 ± 20. It also gave a cell viability (HCI16) of 102, a cell viability (UCD52 [6]) of 72.7 ± 0.86 and a cell viability (WHIM2 [7]) of 71.2 ± 17. The cell viability (WHIM30 [8]) was 74.46 ± 0.26.

With CCCCCCCCc1ccc(CCC(N)(CO)CO)cc1.Cl [Fingolimod (FTY720)] the cell viability (HCI01 [1]) was 97.7, the cell viability (UCD52 [2]) was 87.9 and the cell viability (WHIM2 [3]) was 92.2. The cell viability (WHIM30 [4]) was 84.3, the cell viability (HCI01 [5]) was 28.9 ± 5.8 and the cell viability (HCI03) was 53.9. The cell viability (HCI09) was 18.8 ± 3.1, the cell viability (HCI11) was 33.8 and the cell viability (HCI13) was 52.3 ± 9.9. It also gave a cell viability (HCI16) of 49.1, a cell viability (UCD52 [6]) of 25.6 ± 1.3 and a cell viability (WHIM2 [7]) of 77.9 ± 3.2. For the same compound, the cell viability (WHIM30 [8]) was 82.5 ± 15.

In the case of CN(C(=O)CN(CCO)CC(=O)N(C)C(C)(C)Cc1ccccc1)C(C)(C)Cc1ccccc1 [Oxethazaine], the cell viability (HCI01 [1]) is reported as 87.3, the cell viability (UCD52 [2]) is reported as 93.6 and the cell viability (WHIM2 [3]) is reported as 88.5. For the same compound, the cell viability (WHIM30 [4]) was 88.4, the cell viability (HCI01 [5]) was 96.6 ± 4.3 and the cell viability (HCI03) was 55.9. For the same compound, the cell viability (HCI09) was 69.4 ± 40, the cell viability (HCI11) was 87.9 and the cell viability (HCI13) was 45.7 ± 12. The cell viability (HCI16) was 83.1, the cell viability (UCD52 [6]) was 39.3 ± 4.8 and the cell viability (WHIM2 [7]) was 43.2 ± 9.4. It also gave a cell viability (WHIM30 [8]) of 96.4 ± 9.4.

CCC(NC(=O)C(C)NC)C(=O)N1CC(O)CC1Cc1c(-c2[nH]c3cc(F)ccc3c2CC2CC(O)CN2C(=O)C(CC)NC(=O)C(C)NC)[nH]c2cc(F)ccc12 (configuration not stated) showed a cell viability (HCI01 [1]) of 82.8, a cell viability (UCD52 [2]) of 68.5 and a cell viability (WHIM2 [3]) of 36.3. For the same compound, the cell viability (WHIM30 [4]) was 56.6, the cell viability (HCI01 [5]) was 133 ± 5.6 and the cell viability (HCI03) was 99.5. It also gave a cell viability (HCI09) of 146 ± 36, a cell viability (HCI11) of 128 and a cell viability (HCI16) of 115. It also gave a cell viability (UCD52 [6]) of 93.8 ± 8.2, a cell viability (WHIM2 [7]) of 114.1 ± 0.19 and a cell viability (WHIM30 [8]) of 149 ± 20.

O=c1cc[nH]c(=O)[nH]1 [Uracil] showed a cell viability (HCI01 [5]) of 120 ± 20, a cell viability (HCI03) of 139 and a cell viability (HCI09) of 116 ± 28. It also gave a cell viability (HCI11) of 98.8, a cell viability (HCI13) of 64.47 ± 0.33 and a cell viability (HCI16) of 116. For the same compound, the cell viability (UCD52 [6]) was 101 ± 7 and the cell viability (WHIM2 [7]) was 135 ± 11.

Compound NC(=O)c1ncn(C2OC(CO)C(O)C2O)n1 (configuration not stated) [Ribavirin] has a cell viability (HCI01 [5]) of 72.7 ± 49, a cell viability (HCI03) of 148 and a cell viability (HCI09) of 92.7 ± 2.2. It also gave a cell viability (HCI11) of 93.7, a cell viability (HCI13) of 118 ± 9.9 and a cell viability (HCI16) of 110. The cell viability (UCD52 [6]) was 96.4 ± 6.9 and the cell viability (WHIM2 [7]) was 99.1 ± 46.

Compound O=c1[nH]cc(F)c(=O)[nH]1 [Fluorouracil (Adrucil)] has a cell viability (HCI01 [5]) of 136 ± 18, a cell viability (HCI03) of 112 and a cell viability (HCI09) of 75.1 ± 7.2. It also gave a cell viability (HCI11) of 167, a cell viability (HCI13) of 81.1 ± 6 and a cell viability (HCI16) of 151. For the same compound, the cell viability (UCD52 [6]) was 139.3 ± 0.23 and the cell viability (WHIM2 [7]) was 106 ± 20.

Compound NC(=O)c1cnccn1 [Pyrazinamide] has a cell viability (HCI01 [5]) of 66.5 ± 42, a cell viability (HCI03) of 126 and a cell viability (HCI09) of 90.8 ± 15. For the same compound, the cell viability (HCI11) was 93.8, the cell viability (HCI13) was 99.7 ± 1.4 and the cell viability (HCI16) was 98.9. The cell viability (UCD52 [6]) was 85.8 ± 0.98 and the cell viability (WHIM2 [7]) was 90.2 ± 30.

CCC1OC(=O)CC(O)C(C)C(OC2OC(C)C(OC3CC(C)(O)C(O)C(C)O3)C(N(C)C)C2O)C(CC=O)CC(C)C(=O)C=CC(C)=CC1COC1OC(C)C(O)C(OC)C1OC.O=C(O)C(O)C(O)C(=O)O (configuration not stated) [Tylosin tartrate] was tested, and the cell viability (HCI01 [5]) was 75.1 ± 40, the cell viability (HCI03) was 165 and the cell viability (HCI09) was 88.2 ± 5.5. For the same compound, the cell viability (HCI11) was 82.3, the cell viability (HCI13) was 97.3 ± 33 and the cell viability (HCI16) was 126. For the same compound, the cell viability (UCD52 [6]) was 85.2 ± 5.8 and the cell viability (WHIM2 [7]) was 110.8 ± 0.8.

CC(O)C(=O)O.CC(O)C(=O)O.CN1CCN(c2ccc3c(c2)NC(=C2C(=O)N=c4cccc(F)c4=C2N)N3)CC1 [Dovitinib Dilactic acid] was tested, and the cell viability (HCI01 [1]) was 103, the cell viability (UCD52 [2]) was 89.6 and the cell viability (WHIM2 [3]) was 96.9. For the same compound, the cell viability (WHIM30 [4]) was 77.8, the cell viability (HCI01 [5]) was 43.1 ± 5.7 and the cell viability (HCI09) was 19.9 ± 0.23. The cell viability (HCI11) was 66, the cell viability (HCI13) was 79 ± 2.3 and the cell viability (HCI16) was 44.4. It also gave a cell viability (UCD52 [6]) of 21.9 ± 2.9 and a cell viability (WHIM2 [7]) of 52.2 ± 12.

In the case of CCCSc1ccc2nc(NC(=O)OC)[nH]c2c1 [Albendazole], the cell viability (HCI01 [5]) is reported as 166 ± 38, the cell viability (HCI03) is reported as 131 and the cell viability (HCI09) is reported as 172 ± 35. The cell viability (HCI11) was 93.6, the cell viability (HCI13) was 127 ± 10 and the cell viability (HCI16) was 160. For the same compound, the cell viability (UCD52 [6]) was 95.4 ± 25 and the cell viability (WHIM2 [7]) was 123 ± 28.

Work on CN1CCN(CCCN2c3ccccc3Sc3ccc(Cl)cc32)CC1 [Prochlorperazine] yielded a cell viability (HCI01 [5]) of 113 ± 3, a cell viability (HCI03) of 118 and a cell viability (HCI09) of 98.8 ± 8.7. The cell viability (HCI11) was 91.1, the cell viability (HCI13) was 128 ± 17 and the cell viability (HCI16) was 92.1. For the same compound, the cell viability (UCD52 [6]) was 63.7 ± 7.7 and the cell viability (WHIM2 [7]) was 74.7 ± 5.

With CC(=O)NC1C(N=C(N)N)C=C(C(=O)O)OC1C(O)C(O)CO (configuration not stated) [Zanamivir] the cell viability (HCI01 [5]) was 82.4 ± 58, the cell viability (HCI03) was 156 and the cell viability (HCI09) was 96 ± 12. For the same compound, the cell viability (HCI11) was 90.8, the cell viability (HCI13) was 108 ± 2.3 and the cell viability (HCI16) was 113. The cell viability (UCD52 [6]) was 90.4 ± 1.5 and the cell viability (WHIM2 [7]) was 106 ± 31.

From the supplement of paper PMC6992640
